Bioassay records deposited in PubChem BioAssay by National Center for Advancing Translational Sciences (NCATS).
Hits are enriched below; roughly 14% of the tested compounds scored in any of these assays.
HCMV antiviral – qHTS Assay for inhibitors of the human cytomegalovirus (HCMV) | HFF cells, HCMV-luciferase reporter, 72 h; active compounds read low | activity change, negative = inhibition, % at 57.5 µM | AID 1259415, 2018 | hit rate 4.5% among 410,000; in the data active = activity change below about -60%; inconclusive = no clear call, values can overlap the other calls; inactive = above about -39%
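Two-dose cell screen: HFF monolayers treated with compounds and infected with luciferase-expressing HCMV at 1 PFU/cell, 72 h at 37C, then lysed for luciferase measurement.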
Pf growth 48h – Primary qHTS for delayed death inhibitors of the malarial parasite plastid, 48 hour incubation | AID 504832, 2011 | hit rate 5.9% among 310,000 | Potency, µM (doses to about 28.7 µM), inactives show at the top dose activity change, negative = inhibition, most hits filed as inhibitors | P. falciparum luciferase growth in erythrocytes, 48 h; note: potency is the fitted concentration of half-maximal effect
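First compound was added to culture medium, then infected red cells at 0.1% parasitemia and 2% hematocrit (final). After incubation at 37 C under 5% CO2, luciferase detection reagent was dispensed and light output recorded.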
LASV entry inh – qHTS for Inhibitors of binding or entry into cells for Lassa Virus. Potency, µM (titrated, usually from 37.9 µM), for inactives: at the highest dose activity change, negative = inhibition, most hits filed as inhibitors. Lassa virus pseudotype entry inhibition, cell reporter. hit rate 1.2% among 300,000. AID 540256, 2011; calls by dose curve; tested in HEK293 cells; note: potency is the fitted concentration of half-maximal effect; nearly all actives have a fitted effect of over 50% in size
Marburg entry inh – qHTS for inhibitors of binding or entry into cells for Marburg Virus; AID 540276, 2011; Marburg virus pseudotyped entry inhibition, cell reporter; hit rate 1.8% among 300,000; Potency, µM (top dose mostly 37.8 µM), inactives show top-dose activity change, negative = inhibition, actives largely listed as inhibitors; calls by dose curve; tested in HEK293 cells; note: potency is the fitted concentration of half-maximal effect
Pf growth 96h – Primary qHTS for delayed death inhibitors of the malarial parasite plastid, 96 hour incubation. hit rate 6.9% among 320,000. Potency, µM (series often up to 28.7 µM), inactives show at the top dose activity change, negative = inhibition, most hits filed as inhibitors. AID 504834, 2011. P. falciparum luciferase reporter growth, 96 h; note: potency is the fitted concentration of half-maximal effect
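Two parasite generations (96 h, 37 C, 5% CO2) of compound exposure in infected erythrocytes (0.05% parasitemia, 2% hematocrit). Luciferase-reporter P. falciparum; decreased luminescence indicates inhibited growth, aimed at apicoplast-acting delayed death.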
HCV inhibitor – qHTS Assay for Inhibitors of Hepatitis C Virus (HCV). Huh7.5.1 HCVcc-Cre infection, luciferase reporter, 44 h. hit rate 3.4% among 340,000. AID 651820, 2012. Potency, µM (highest dose often 41.8 µM), without a hit: at the highest dose activity change, negative = inhibition, usual class: inhibitors; note: potency is the fitted concentration of half-maximal effect
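1,000 cells/well; 4 h culture; + compound; + HCVcc-Cre (~0.5 moi); 44 h; luciferase substrate, RT 15 min; read 15 sec.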
Active calls of the source: *; ? = inconclusive; / = no result given; ! = not confirmed by another sample; [ ] = another dose, or the depositor's remark. Unless noted, calls come from the whole dose curve; as a rule, active = well fitted inhibition curve with a large enough effect; inconclusive = small, poorly fitted or top-dose-only effect, or another doubt; inactive = no such curve, though single readings can be large or run the other way. % is set by controls: 0 for no effect and ±100 for the full control effect.

SMILES	HCMV antiviral	Pf growth 48h	LASV entry inh	Marburg entry inh	Pf growth 96h	HCV inhibitor
COc1cc2cc(CN(Cc3cccnc3)C(=O)Nc3ccccc3F)c(=O)[nH]c2cc1OC	12.3	7.38µM*	/	/	22.1%	-9.4%
CC(=O)C1=C(Nc2ccccc2)CC(C)(O)C(C(C)=O)C1c1ccccc1 (configuration not stated)	13.5	-0.5%	19.4%	?	16.1%	16.1%
C=CCn1c(=N)c(C(=O)NCCCOC)cc2c(=O)n3cc(C)ccc3nc21	35.3	13.0%	3.7%	?	7.38µM*	-19.3%
COc1ccccc1-c1cc2c(Nc3cc(OC)c(OC)c(OC)c3)nccc2n1C	-38.9	/	/	/	/	/
CC(=O)OCC(=O)[C@@]1(O)CC[C@H]2[C@@H]3CCC4=CC(=O)CC[C@]4(C)[C@H]3[C@@H](O)C[C@@]21C	45.3	?	-2.6%	3.5%	-8.1%	-6.2%
Cc1cccc(C)c1C(O)c1ncc(-c2cccc(F)c2)[nH]1 (configuration not stated)	-12.0	/	/	/	/	/
O=C(NCCc1ccc(Cl)cc1)C1CCC(=O)N(C2CCCCCC2)C1 (configuration not stated)	-61.2*	3.1%	4.9%[46.1 µM]	-6.0%[46.1 µM]	-5.8%	0.9%
COc1cccc(CNC(=O)C(Cc2ccccc2)NS(=O)(=O)c2ccc3c(c2)oc(=O)n3C)c1 (configuration not stated)	5.7	/	1.2%[46.1 µM]	15.8%[46.1 µM]	/	/
C=Cc1ccc(Cn2c(C)c(C(=O)NCc3cccc(C)c3)sc2=O)cc1	-65.0*	/	/	/	/	/
COCC(C)n1c(C)cc(C(=O)CSc2ncccn2)c1C (configuration not stated)	70.7	177.7%	8.7%	3.0%[46.1 µM]	210.3%	27.5%
CC(C)C[C@H]1COc2ccc(Cl)cc2S(=O)(=O)N1	-30.9	/	/	/	/	/
CCCCCSc1ncnc2c1sc1nc(N3CCOCC3)c3c(c12)CCCC3	7.1	/	13.2%[46.1 µM]	20.7%[46.1 µM]	/	/
c1ccc2sc(C3CCN(Cc4nnnn4Cc4ccc5c(c4)OCO5)CC3)nc2c1	?	?	?	?	8.6%	?
Cc1ccc(C)c(/C=N/NC(=S)NC(C)C)c1	49.8	?	11.9%	1.1%	13.1µM*	?
COC(=O)[C@]1(Cc2ccccc2)N[C@H](c2ccc(-c3ccc(F)cc3)cc2)[C@@H]2C(=O)N(C)C(=O)[C@@H]21	2.5	?	/	/	13.1µM*	11.2µM*
O=C(c1ccc(Cl)cc1)N1CCN(CCOc2ccccc2)CC1	-10.4	/	-13.5%[46.1 µM]	-3.5%[46.1 µM]	-0.1%	?
O=C1OC(Nc2ccc(F)c([N+](=O)[O-])c2)c2ccccc21 (configuration not stated)	59.7	11.5%	?	?	19.5%	5.9%
COc1ccc2c(c1OC)C(=O)N1N=C(c3ccc(Cl)cc3)CC21 (configuration not stated)	?	5.86µM*	12.0%	-3.8%	-16.2%	-14.4%
COc1ccc2sc(N(CCN(C)C)C(=O)/C=C/c3cccs3)nc2c1	-75.8*	5.3%	/	/	?	15.8µM*
Cc1ccc(CCNC(=O)CCS(=O)(=O)c2cc3c(cc2Cl)NC(=O)CO3)cc1	0.5	/	-2.2%[46.1 µM]	/	/	/
N#Cc1cc2c(=O)n3ccccc3nc2n(-c2ccc(Cl)cc2)c1=O	-60.0*	-2.3%	/	/	4.2%	9.6%
NC(=S)NN=C1c2ccccc2-c2c(F)c(F)c(F)c(F)c21	-27.2	/	?	?	/	?
CCOCCCn1c(=N)c(C(=O)NCc2cccnc2)cc2c(=O)n3cc(C)ccc3nc21	-66.6*	/	-3.3%[46.1 µM]	5.2%[46.1 µM]	/	/
O=C(CSc1nc(=O)n(CCN2CCOCC2)c2c1CCC2)Nc1ccc(Cl)c(Cl)c1	46.2	/	16.3%[46.1 µM]	/	/	/
CCc1ccc(NCc2cc3ccc(OC)cc3n(CC(=O)Nc3ccc(C)c(Cl)c3)c2=O)cc1	23.9	/	-21.3%[46.1 µM]	/	/	/
SMILES	HCMV antiviral	Pf growth 48h	LASV entry inh	Marburg entry inh	Pf growth 96h	HCV inhibitor
COc1ccccc1-n1cnc2cc(NS(=O)(=O)c3ccc(Br)cc3)ccc21	9.1	/	-22.8%	?	5.22µM*	?
COCCn1nnnc1C(c1cc2cc(C)ccc2[nH]c1=O)N1CCCCCC1 (configuration not stated)	/	10.5%	-21.9%	8.9%	-15.6%	19.5%
CCn1c(=O)c2c3c(sc2n(C)c1=O)CCC3	?	14.2%	2.2%	0.8%	27.9%	-11.4%
CCn1cnc2scc(-c3ccc(OC)cc3)c2c1=O	-29.8	-1.6%	/	/	10.4µM*	-13.7%
Cc1cc(NC(=O)CSCC(=O)Nc2ccccc2N2CCCCC2)no1	-21.0	13.1µM*	?	?	?	-2.4%
CC(CCn1cccn1)NC(=O)c1cc(COc2ccc(F)cc2Cl)on1 (configuration not stated)	-29.1	43.7%	-8.1%[46.1 µM]	5.3%[46.1 µM]	10.4µM*	-11.0%
O=C(CN1C(=O)c2ccccc2S1(=O)=O)NCc1ccc2c(c1)OCO2	-11.3	-5.3%	0.0%	-0.8%	9.28µM*	4.2%
COc1ccc(-c2cn(-c3ccc(C)c(C)c3)c(=S)[nH]2)cc1OC	?	13.1µM*	-0.3%	-1.9%	1.9%	?
Cc1cccc(C)c1NC(=O)COC(=O)/C=C/c1ccc(S(=O)(=O)N2CCOCC2)cc1	-2.1	/	/	/	/	-1.7%
CCn1c(=O)cc(OCC(=O)NCc2ccccc2Cl)c2ccccc21	-8.8	/	20.1%[46.1 µM]	7.8%[46.1 µM]	/	/
COCCN1C[C@@H](CO)O[C@@H](n2cnc3c(NC4CCC4)ncnc32)C1	6.3	/	/	/	/	/
COCCN=c1scc(-c2cc(OC)c(OC)c(OC)c2)n1/N=C/c1c(C)[nH]c2ccccc12	44.5	7.38µM*	?	11.2µM*	2.62µM*	8.91µM*
Cc1nn(-c2ccc(C(=O)O)cc2)c(C)c1Oc1ccccc1O	-34.9	/	10.1%	-1.1%	-25.4%	32.0%
O=C(C[n+]1ccc(Cc2ccccc2)cc1)Nc1ccc([N+](=O)[O-])cc1Cl	46.4	-29.9%	-2.5%	0.3%	11.9%	-28.9%
CCOC(=O)Nc1ccc2c(c1)N(C(=O)CCN(C)C)c1ccccc1S2	-25.0	-9.8%	-3.9%	?	-5.5%	12.6µM*
COc1cccc(NC(=O)C(=O)NCC(c2ccco2)N2CCc3ccccc3C2)c1 (configuration not stated)	-15.4	11.7µM*	-19.8%	?	?	?
COc1cccc(/C=C2\Oc3ccc(O)cc3C2=O)c1O	-29.5	5.22µM*	?	?	-9.5%	-5.4%
